Laboratory results published in PubChem BioAssay (Tox21).
Results filed as inconclusive are left out. Entries that show only a call come without a potency. The source holds several records for some structures; these can differ, active in one and inactive in another. Calls of active or inactive are those of the source. Unless noted, calls come from the whole dose curve; as a rule, active = well fitted curve in the direction sought with a large enough effect in the repeat runs; inconclusive = weak or mixed curves; inactive = no such curve, though single readings can be large; an effect the other way counts as inactive or inconclusive.

Columns and labels:
[1] = qHTS assay to identify small molecule agonists of the vitamin D receptor (VDR) signaling pathway - cell viability counter screen (AID 743224); note: nearly all actives have a fitted effect of over 50% in size; note: potency is the fitted concentration of half-maximal effect
Method in brief: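 Plated VDR-bla cells (4 h, 37C) received compound, incubated 16 h, then LiveBLAzer substrate 2 h RT; CellTiter-Glo added afterwards, luminescence read at 30 min.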

[2] = qHTS assay to identify small molecule antagonists of the vitamin D receptor (VDR) signaling pathway - cell viability counter screen (AID 743225); note: nearly all actives have a fitted effect of over 50% in size
Method in brief: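 Compounds were pinned onto VDR-bla HEK 293T cells together with 1-alpha,25-dihydroxyvitamin D3 at 3 nM final. After 16 h at 37C and 5% CO2 plus the reporter readout, cell viability was measured by CellTiter-Glo luminescence (30 min, room temperature).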

[3] = qHTS assay to identify small molecule agonists of the NFkB signaling pathway (AID 1159509; active = well fitted curve in the direction sought with a large enough effect in the signal ratio in the repeat runs, not every such curve was filed as active; the % refers to the signal ratio; note: series mostly up to about 61 µM)
Method in brief: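 ME-180 NFkB-bla, 2,000 cells/well, overnight plating; cpd pinned in DMSO, 5 h 37 C; B/G FRET substrate 1.5 h RT; ex 405, em 460/530 nm.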

[4] = qHTS assay to identify small molecule agonists of the NFkB signaling pathway - cell viability counter screen (AID 1159515; calls by dose curve; note: series mostly up to about 61 µM; nearly all actives have a fitted effect of over 55% in size)
Method in brief: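 Using the same wells as the NFkB reporter read, ME-180 NFkB-bla cells given compounds for 5 hr were assessed for viability via CellTiter-Glo, with luminescence taken after a 30 min room-temperature incubation.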

[5] = qHTS assay to identify small molecule agonists of the endoplasmic reticulum stress response signaling pathway (AID 1159516; active = well fitted activation curve with a large enough effect in the signal ratio in the repeat runs, not every such curve was filed as active; the % refers to the signal ratio)
Method in brief: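 An ESRE-bla HeLa cell assay: compounds were pin-transferred from DMSO onto overnight-plated cells and left 5 hr at 37 C. Substrate was then loaded for 2 hr at room temperature before reading fluorescence at 460 nm and 530 nm.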

[6] = qHTS assay to identify small molecule agonists of the AP-1 signaling pathway - cell viability counter screen (AID 1159525; calls by dose curve; note: nearly all actives have a fitted effect of over 55% in size)
Method in brief: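 Luminescent ATP readout (Cell Titer Glo, 30 min RT), normalised to DMSO and tetra n-octyl ammonium bromide controls. Cells were ME-180 AP-1-bla in 0.5% dialyzed FBS Opti-MEM, with a 5 h, 37 °C compound exposure.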

[7] = qHTS assay to identify small molecule agonists of the AP-1 signaling pathway (AID 1159526; calls by dose curve)
[8] = biological target: Retinoic acid receptor RXR-alpha (Homo sapiens) (UniProt P19793); experiment: qHTS assay to identify small molecule agonists of the RXR signaling pathway (AID 1159527; calls by dose curve; note: nearly all actives have a fitted effect of over 35% in size)
Method in brief: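 Using 9-cis retinoic acid as the reference agonist, chemicals were tested in HEK 293T cells […] for 16 hr; substrate loading lasted 2 hr at room temperature.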

[9] = qHTS assay to identify small molecule agonists of the RXR signaling pathway - cell viability counter screen (AID 1159529); note: nearly all actives have a fitted effect of over 50% in size; note: potency is the fitted concentration of half-maximal effect
Method in brief: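 Compounds dissolved in DMSO were pinned onto HEK 293T cells carrying a beta-lactamase reporter under RXR-alpha control and incubated 16 hr. Cytotoxicity was then quantified by CellTiter-Glo luminescence.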

[10] = qHTS assay to identify small molecule antagonists of the retinoid acid receptor (RAR) signaling pathway - cell viability counter screen (AID 1159551); note: nearly all actives have a fitted effect of over 35% in size; note: potency is the fitted concentration of half-maximal effect
Method in brief: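 Retinol-stimulated (1 uM final) C3RL4 cells, compound 6 h, 37 C; readout CellTiter-Glo luminescence (ATP) after 30 min RT incubation.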

[11] = qHTS assay to identify small molecule antagonists of the retinoic acid receptor (RAR) signaling pathway (AID 1159552; note: nearly all actives have a fitted effect of over 50% in size)
Method in brief: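 Test chemicals and DMSO controls were pin-transferred onto C3RL4 cells a day after seeding; retinol (1 uM final) followed at once. Luminescent reporter output was quantified after 6 hr of co-incubation and 30 min with detection reagent.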

[12] = qHTS assay to identify small molecule agonists of the endoplasmic reticulum stress response signaling pathway - cell viability counter screen (AID 1159517; calls by dose curve)
Method in brief: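 HeLa cells carrying an ESRE-driven beta-lactamase reporter receive compound for 5 hr at 37 C. Cell viability is then gauged with CellTiter-Glo by luminescence, 30 min at room temperature.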

[13] = qHTS assay to identify small molecule antagonists of the retinoid-related orphan receptor gamma (ROR-gamma) signaling pathway - cell viability counter screen (AID 1159520); note: nearly all actives have a fitted effect of over 50% in size; note: potency is the fitted concentration of half-maximal effect
Method in brief: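 Cytotoxicity was read from cellular ATP (CellTiter-Glo luminescence) after 16 hr at 37 C with 1 uM doxycycline induction. The inducer was added 2 hr after compound transfer to Tet-on ROR gamma CHO cells.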

[14] = biological target: Nuclear receptor ROR-gamma (Homo sapiens) (UniProt P51449); experiment: qHTS assay to identify small molecule antagonists of the retinoid-related orphan receptor gamma (ROR-gamma) signaling pathway (AID 1159521; note: nearly all actives have a fitted effect of over 50% in size; note: potency is the fitted concentration of half-maximal effect)
Method in brief: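 Test compounds were applied to Tet-on RORγ CHO cells 2 h ahead of doxycycline hyclate (1 uM final). Luciferase reporter activity was quantified by luminescence after 16 h at 37 C and 5% CO2.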

[15] = qHTS assay to identify small molecule agonists of the retinoic acid receptor (RAR) signaling pathway (AID 1159553); note: potency is the fitted concentration of half-maximal effect
Method in brief: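 Reporter readout comes from luciferase under RARE control in C3RL4 cells; compound exposure lasts 6 hr at 37 C in 5% CO2, and luminescence is recorded following a 30 min room-temperature incubation with reagent.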

[16] = qHTS assay to identify small molecule antagonists of the estrogen related receptor (ERR) signaling pathway - cell viability counter screen (AID 1224818);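 note: series mostly up to about 46 µM; viability measured after 17.5 h of compound exposure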
Method in brief: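 After a 6 h pre-incubation, ERR cells were dosed by pin tool with compounds, positive/negative controls or DMSO alone. Following 17.5 h at 37 C and 30 min with CellTiter-Fluor, fluorescence was recorded.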

[17] = qHTS assay to identify small molecule agonists of the estrogen related receptor (ERR) signaling pathway (AID 1224820)
Method in brief: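 Cells: ERR line from NTP, 2,000/well. Pre-incubation 6 h, 37 C/5% CO2. Compound (DMSO) pin transfer, 18 h 37 C. One-Glo, 30 min RT, luminescence.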

[18] = system: estrogen-related receptor alpha (ERRalpha) with PGC-1alpha coactivator, human; experiment: qHTS assay to identify small molecule antagonists of the estrogen related receptor signaling pathway with the pleiotropic PPARgamma coactivator (PGC) (AID 1224821; calls by dose curve)
Method in brief: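 Luminescent read-out (One-Glo, 30 min at room temperature) following 18 h treatment of PGC/ERR cells at 37 C with compounds delivered in DMSO. Cells had settled 6 h at 37 C/5% CO2 before dosing.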

[19] = qHTS assay to identify small molecule agonists of the estrogen related receptor signaling pathway with the pleiotropic PPARgamma coactivator (PGC) (AID 1224823)
Method in brief: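 Steps: plate PGC/ERR cells at 2,000 cells/well; incubate 6 h, 37 C/5% CO2; pin-transfer compounds (DMSO); incubate 18 h, 37 C; add One-Glo; 30 min RT; read luminescence.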

[20] = qHTS assay to identify small molecule antagonists of the estrogen related receptor (ERR) signaling pathway (AID 1224819)
Method in brief: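 Luminescence readout (One-Glo, 30 min, RT) of ERR cell line after 18 h compound exposure at 37 C; cells seeded 2,000/well, pre-incubated 6 h, compounds pinned from DMSO stocks.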

Retinoic acid receptor RXR-alpha (Homo sapiens), sequence (P19793 whole entry, looked up): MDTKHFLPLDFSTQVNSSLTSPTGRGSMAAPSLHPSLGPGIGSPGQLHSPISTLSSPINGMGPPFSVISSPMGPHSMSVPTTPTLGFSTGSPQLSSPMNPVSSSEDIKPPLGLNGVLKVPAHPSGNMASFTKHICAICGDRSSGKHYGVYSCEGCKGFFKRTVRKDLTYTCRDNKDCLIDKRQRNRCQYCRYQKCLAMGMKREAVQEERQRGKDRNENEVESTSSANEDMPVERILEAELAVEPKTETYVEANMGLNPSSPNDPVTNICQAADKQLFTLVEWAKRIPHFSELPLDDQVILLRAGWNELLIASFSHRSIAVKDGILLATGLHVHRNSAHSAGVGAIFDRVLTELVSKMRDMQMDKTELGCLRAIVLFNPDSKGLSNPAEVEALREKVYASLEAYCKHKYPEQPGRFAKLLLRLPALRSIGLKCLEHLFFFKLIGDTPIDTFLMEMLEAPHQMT

Row | SMILES | Potency [1] | Potency [2] | outcome [3] | Potency [4] | outcome [5] | Potency [6] | outcome [7] | Potency [8] | Potency [9] | Potency [10] | Potency [11] | Potency [12] | Potency [13] | Potency [14] | Potency [15] | outcome [16] | outcome [17] | Potency [18] | outcome [19] | outcome [20]
1 | CC(Cl)C(C)Cl (stereo not given) | inactive | inactive | inactive | inactive | inactive | inactive | inactive | inactive | inactive | inactive | inactive |  |  |  |  |  |  |  |  | 
2 | CC(C)=CCOc1c2occc2cc2ccc(=O)oc12 | inactive | inactive | inactive | inactive |  | inactive | inactive | inactive | inactive | inactive | inactive | inactive | inactive | inactive | inactive | inactive | inactive | inactive | inactive | 
3 | Nc1nc(N)nc(N)n1 | inactive | inactive | inactive | inactive | inactive | inactive | inactive |  | inactive | inactive | inactive |  | inactive | inactive | inactive |  |  |  |  | 
4 | C[C@@H]1CC[C@H]2[C@@H](C)C(=O)O[C@@H]3O[C@@]4(C)CC[C@@H]1[C@]32OO4 | inactive | inactive | inactive | inactive | inactive | inactive | inactive |  | inactive | inactive |  |  |  | 237 nM (active) |  |  |  |  |  | 
5 | COC(C)(C)CCC[C@H](C)C/C=C/C(C)=C/C(=O)OC(C)C |  |  | inactive | inactive | inactive | inactive | inactive |  | inactive | inactive | inactive |  | inactive |  | inactive |  |  |  |  | 
6 | COc1cc(CC(C)N)cc2c1OCO2 (stereo not given) | inactive | inactive | inactive | inactive |  | inactive | inactive | inactive | inactive | inactive | inactive | inactive | inactive | inactive | inactive |  |  |  |  | 
7 | C/C=C/C=O | inactive |  | inactive | inactive | inactive | inactive | inactive |  | inactive | inactive | inactive |  | inactive | inactive | inactive |  |  |  |  | 
8 | COP(=S)(OC)Oc1ccc([N+](=O)[O-])cc1Cl | inactive | inactive | inactive | inactive | inactive | inactive | inactive |  |  | inactive | inactive |  | inactive | 43300 nM (active) |  |  |  |  |  | 
9 | Nc1nc(=S)[nH][nH]1 | inactive | inactive | inactive | inactive | inactive | inactive | inactive |  | inactive | inactive | inactive |  |  | inactive | inactive |  |  |  |  | 
10 | O=Cc1ccc2c(c1)OCO2 | inactive | inactive | inactive | inactive |  | inactive | inactive |  | inactive | inactive | inactive | inactive | inactive | inactive | inactive |  |  |  |  | 
11 | Brc1ccc(Oc2ccccc2)cc1 | inactive | inactive | inactive | inactive | inactive | inactive | inactive | inactive | 31.7 µM (active) and inactive | inactive |  |  | inactive | 55.8 µM (active) and inactive |  |  |  |  |  | 
12 | BrCCCCBr | inactive |  | inactive | inactive | inactive | inactive | inactive |  | inactive | inactive | inactive |  | inactive | inactive | inactive |  |  |  |  | 
13 | O=C1CN=C(c2ccccc2)c2cc(Cl)ccc2N1CC1CC1 | inactive | inactive | inactive | inactive | inactive | inactive | inactive |  | inactive | inactive | inactive |  | inactive | inactive | inactive |  |  |  |  | 
14 | C=CCOC(C)=O | inactive |  | inactive | inactive | inactive | inactive | inactive |  | inactive | inactive | inactive |  | inactive |  | 75.9 µM (active) |  |  |  |  | 
15 | COP(=S)(Oc1cc(Cl)c(Br)cc1Cl)c1ccccc1 (stereo not given) | 38.9 µM (active) |  | inactive | inactive | inactive | inactive |  |  |  | inactive |  |  |  |  | inactive |  |  |  |  | 
16 | Clc1ccc(C2(Cn3cncn3)CC(Br)CO2)c(Cl)c1 (stereo not given) | inactive |  | inactive | inactive |  | inactive | inactive |  | inactive | inactive |  | inactive | inactive |  |  |  |  |  |  | 
17 | CCOC(=O)[C@]1(c2ccccc2)Oc2ccccc2[C@@H]1N |  |  | inactive | inactive |  | inactive |  |  | inactive | inactive | inactive | inactive | inactive |  | inactive |  |  |  |  | 
18 | Nc1ccc(N=Nc2ccc(-c3ccc(N=Nc4c(S(=O)(=O)O)cc5cc(S(=O)(=O)O)c(N=Nc6ccccc6)c(O)c5c4N)cc3)cc2)c(N)c1 |  |  | inactive | inactive |  | inactive |  |  | inactive | 15.7 µM (active) | inactive | inactive | 15.7 µM (active) |  |  |  |  |  |  | 
19 | c1ccc(CN2CCNCC2)cc1 | inactive | inactive | inactive | inactive |  | inactive | inactive | inactive | inactive | inactive | inactive | inactive | inactive |  |  |  |  |  |  | 
20 | CN1C(=O)NC(=O)C(C)(C2=CCCCC2)C1=O (stereo not given) | inactive | inactive | inactive | inactive |  | inactive | inactive |  | inactive | inactive | inactive | inactive | inactive | inactive | inactive |  |  |  |  | 
21 | CC(C)N(CCC(C(N)=O)(c1ccccc1)c1ccccn1)C(C)C (stereo not given) | inactive | inactive | inactive | inactive |  | inactive | inactive |  | inactive | inactive | inactive | inactive | inactive |  | inactive | inactive | inactive |  |  | inactive
